# According to PMC11006913:
# Positions count from the first letter of the chain named.
# Assays:
# Experiment in all cases: PBM; 200 nM protein, PBS
# Conditions in all cases: dsDNA, one strand shown
# NKX2-4 [1] = biological target: T1, NKX2-4 (Homo sapiens, UniProt Q9H2Z4 175-261, P217L)
# T1 sequence: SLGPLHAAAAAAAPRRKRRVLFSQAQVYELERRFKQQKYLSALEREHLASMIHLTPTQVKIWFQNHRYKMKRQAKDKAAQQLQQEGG
# NKX2-4 [2] = biological target: T2, NKX2-4 (Homo sapiens, UniProt Q9H2Z4 175-261, T231S)
# T2 sequence: T1 sequence with L43P, T57S
# NKX2-4 [3] = biological target: T3, NKX2-4 (Homo sapiens, UniProt Q9H2Z4 175-261)
# T3 sequence: T1 sequence with L43P
# HOXB6 [4] = biological target: HOXB6 (Homo sapiens, UniProt P17509 132-218, K202E)
# NKX2-4 [5] = biological target: T4, NKX2-4 (Homo sapiens, UniProt Q9H2Z4 175-261, R246Q)
# T4 sequence: T1 sequence with L43P, R72Q
# HOXB6 [6] = biological target: HOXB6 (Homo sapiens, UniProt P17509 132-218)
# MSX2 [7] = biological target: MSX2 (Homo sapiens, UniProt P35548 130-214, R199I)
# MSX2 [8] = biological target: MSX2 (Homo sapiens, UniProt P35548 130-214)
# PROP1 [9] = biological target: PROP1 (Homo sapiens, UniProt O75360 56-141)
# PROP1 [10] = biological target: PROP1 (Homo sapiens, UniProt O75360 56-141, R99H)
# PROP1 [11] = biological target: PROP1 (Homo sapiens, UniProt O75360 56-141, F88S)
# MSX2 [12] = biological target: MSX2 (Homo sapiens, UniProt P35548 130-214, F161Y)
# HOXA2 [13] = biological target: HOXA2 (Homo sapiens, UniProt O43364 129-215, R185T)
# HOXA2 [14] = biological target: HOXA2 (Homo sapiens, UniProt O43364 129-215, R185K)
# VAX1 [15] = biological target: VAX1 (Homo sapiens, UniProt Q5SQQ9 86-172)
# VAX1 [16] = biological target: VAX1 (Homo sapiens, UniProt Q5SQQ9 86-172, T142I)
# HOXA2 [17] = biological target: HOXA2 (Homo sapiens, UniProt O43364 129-215, Y150S)
# HOXA2 [18] = biological target: HOXA2 (Homo sapiens, UniProt O43364 129-215)
# VAX1 [19] = biological target: VAX1 (Homo sapiens, UniProt Q5SQQ9 86-172, K157R)
# Chain of VAX1 (Homo sapiens, UniProt Q5SQQ9 86-172, K157R) (Q5SQQ9 86-172 K157R): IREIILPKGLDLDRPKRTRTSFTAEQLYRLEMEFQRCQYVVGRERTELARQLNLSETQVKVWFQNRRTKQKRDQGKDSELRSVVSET
# Chain of HOXB6 (Homo sapiens, UniProt P17509 132-218, K202E) (P17509 132-218 K202E): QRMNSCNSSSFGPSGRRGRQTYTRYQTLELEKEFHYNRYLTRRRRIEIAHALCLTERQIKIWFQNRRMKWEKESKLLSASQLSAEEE
# Chain of HOXB6 (Homo sapiens, UniProt P17509 132-218) (P17509 132-218): as the sequence (P17509 132-218 K202E) above, with E71K counted along it
# Chain of PROP1 (Homo sapiens, UniProt O75360 56-141, R99H) (O75360 56-141 R99H): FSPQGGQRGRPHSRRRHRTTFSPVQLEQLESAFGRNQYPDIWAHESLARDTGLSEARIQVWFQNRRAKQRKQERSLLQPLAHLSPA
# Chain of HOXA2 (Homo sapiens, UniProt O43364 129-215, Y150S) (O43364 129-215 Y150S): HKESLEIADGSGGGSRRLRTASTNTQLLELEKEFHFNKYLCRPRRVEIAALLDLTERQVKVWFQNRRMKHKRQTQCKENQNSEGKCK
# Chain of MSX2 (Homo sapiens, UniProt P35548 130-214, F161Y) (P35548 130-214 F161Y): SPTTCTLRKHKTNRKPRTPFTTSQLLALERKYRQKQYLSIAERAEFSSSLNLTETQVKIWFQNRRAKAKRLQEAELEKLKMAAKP
# Chain of PROP1 (Homo sapiens, UniProt O75360 56-141, F88S) (O75360 56-141 F88S): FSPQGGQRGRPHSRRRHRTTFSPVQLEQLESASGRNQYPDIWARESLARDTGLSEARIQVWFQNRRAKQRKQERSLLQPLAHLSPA
# Chain of VAX1 (Homo sapiens, UniProt Q5SQQ9 86-172, T142I) (Q5SQQ9 86-172 T142I): as the sequence (Q5SQQ9 86-172 K157R) above, with T57I, R72K counted along it
# Chain of HOXA2 (Homo sapiens, UniProt O43364 129-215) (O43364 129-215): as the sequence (O43364 129-215 Y150S) above, with S22Y counted along it
# Chain of PROP1 (Homo sapiens, UniProt O75360 56-141) (O75360 56-141): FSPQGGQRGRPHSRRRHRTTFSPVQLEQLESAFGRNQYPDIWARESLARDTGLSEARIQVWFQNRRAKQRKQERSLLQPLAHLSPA
# Chain of MSX2 (Homo sapiens, UniProt P35548 130-214) (P35548 130-214): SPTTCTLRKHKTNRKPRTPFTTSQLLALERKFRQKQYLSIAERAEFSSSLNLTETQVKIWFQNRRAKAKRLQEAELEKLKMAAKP
# Chain of HOXA2 (Homo sapiens, UniProt O43364 129-215, R185T) (O43364 129-215 R185T): as the sequence (O43364 129-215 Y150S) above, with S22Y, R57T counted along it
# Chain of MSX2 (Homo sapiens, UniProt P35548 130-214, R199I) (P35548 130-214 R199I): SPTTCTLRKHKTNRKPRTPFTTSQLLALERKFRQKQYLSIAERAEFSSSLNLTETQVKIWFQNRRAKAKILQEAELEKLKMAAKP
# Chain of HOXA2 (Homo sapiens, UniProt O43364 129-215, R185K) (O43364 129-215 R185K): as the sequence (O43364 129-215 Y150S) above, with S22Y, R57K counted along it
# Chain of VAX1 (Homo sapiens, UniProt Q5SQQ9 86-172) (Q5SQQ9 86-172): as the sequence (Q5SQQ9 86-172 K157R) above, with R72K counted along it
sequence,measurement,setting,value
CCAGGCTC,binding signal,NKX2-4 [1],"9.76 upbm affinity estimate (log intensity, higher = more binding, comparable within an allelic series)"
same,binding signal,NKX2-4 [2],"9.75 upbm affinity estimate (log intensity, higher = more binding, comparable within an allelic series)"
same,binding signal,NKX2-4 [3],"9.7 upbm affinity estimate (log intensity, higher = more binding, comparable within an allelic series)"
same,binding signal,HOXB6 [4],"9.08 upbm affinity estimate (log intensity, higher = more binding, comparable within an allelic series)"
same,binding signal,NKX2-4 [5],"9.86 upbm affinity estimate (log intensity, higher = more binding, comparable within an allelic series)"
same,binding signal,HOXB6 [6],"9.18 upbm affinity estimate (log intensity, higher = more binding, comparable within an allelic series)"
GACTGAGC,binding signal,NKX2-4 [1],"9.79 upbm affinity estimate (log intensity, higher = more binding, comparable within an allelic series)"
same,binding signal,NKX2-4 [2],"9.84 upbm affinity estimate (log intensity, higher = more binding, comparable within an allelic series)"
same,binding signal,NKX2-4 [3],"9.65 upbm affinity estimate (log intensity, higher = more binding, comparable within an allelic series)"
same,binding signal,MSX2 [7],"9.57 upbm affinity estimate (log intensity, higher = more binding, comparable within an allelic series)"
same,binding signal,MSX2 [8],"9.48 upbm affinity estimate (log intensity, higher = more binding, comparable within an allelic series)"
same,binding signal,NKX2-4 [5],"9.92 upbm affinity estimate (log intensity, higher = more binding, comparable within an allelic series)"
same,binding signal,PROP1 [9],"6.86 upbm affinity estimate (log intensity, higher = more binding, comparable within an allelic series)"
same,binding signal,PROP1 [10],"6.74 upbm affinity estimate (log intensity, higher = more binding, comparable within an allelic series)"
same,binding signal,PROP1 [11],"6.66 upbm affinity estimate (log intensity, higher = more binding, comparable within an allelic series)"
same,binding signal,MSX2 [12],"9.49 upbm affinity estimate (log intensity, higher = more binding, comparable within an allelic series)"
CCCTCATA,binding signal,NKX2-4 [1],"11.6 upbm affinity estimate (log intensity, higher = more binding, comparable within an allelic series)"
same,binding signal,NKX2-4 [2],"11.8 upbm affinity estimate (log intensity, higher = more binding, comparable within an allelic series)"
same,binding signal,NKX2-4 [3],"11.5 upbm affinity estimate (log intensity, higher = more binding, comparable within an allelic series)"
ACCCTTAC,binding signal,NKX2-4 [1],"11.5 upbm affinity estimate (log intensity, higher = more binding, comparable within an allelic series)"
same,binding signal,NKX2-4 [2],"11.7 upbm affinity estimate (log intensity, higher = more binding, comparable within an allelic series)"
same,binding signal,NKX2-4 [3],"11.4 upbm affinity estimate (log intensity, higher = more binding, comparable within an allelic series)"
GCCACGCC,binding signal,NKX2-4 [1],"9.91 upbm affinity estimate (log intensity, higher = more binding, comparable within an allelic series)"
same,binding signal,NKX2-4 [2],"9.93 upbm affinity estimate (log intensity, higher = more binding, comparable within an allelic series)"
same,binding signal,NKX2-4 [3],"9.88 upbm affinity estimate (log intensity, higher = more binding, comparable within an allelic series)"
same,binding signal,HOXA2 [13],"7.26 upbm affinity estimate (log intensity, higher = more binding, comparable within an allelic series)"
same,binding signal,HOXA2 [14],"10.2 upbm affinity estimate (log intensity, higher = more binding, comparable within an allelic series)"
same,binding signal,NKX2-4 [5],"9.85 upbm affinity estimate (log intensity, higher = more binding, comparable within an allelic series)"
same,binding signal,VAX1 [15],"7.13 upbm affinity estimate (log intensity, higher = more binding, comparable within an allelic series)"
same,binding signal,VAX1 [16],"7.33 upbm affinity estimate (log intensity, higher = more binding, comparable within an allelic series)"
same,binding signal,HOXA2 [17],"10.4 upbm affinity estimate (log intensity, higher = more binding, comparable within an allelic series)"
same,binding signal,HOXA2 [18],"7.17 upbm affinity estimate (log intensity, higher = more binding, comparable within an allelic series)"
same,binding signal,VAX1 [19],"7.18 upbm affinity estimate (log intensity, higher = more binding, comparable within an allelic series)"
AGAGGGCT,binding signal,NKX2-4 [1],"11.7 upbm affinity estimate (log intensity, higher = more binding, comparable within an allelic series)"
same,binding signal,NKX2-4 [2],"11.9 upbm affinity estimate (log intensity, higher = more binding, comparable within an allelic series)"
same,binding signal,NKX2-4 [3],"11.7 upbm affinity estimate (log intensity, higher = more binding, comparable within an allelic series)"
CCGGTCGC,binding signal,NKX2-4 [1],"9.53 upbm affinity estimate (log intensity, higher = more binding, comparable within an allelic series)"
same,binding signal,NKX2-4 [2],"9.41 upbm affinity estimate (log intensity, higher = more binding, comparable within an allelic series)"
same,binding signal,NKX2-4 [3],"9.5 upbm affinity estimate (log intensity, higher = more binding, comparable within an allelic series)"
same,binding signal,NKX2-4 [5],"9.51 upbm affinity estimate (log intensity, higher = more binding, comparable within an allelic series)"
ACTCCTCG,binding signal,NKX2-4 [1],"11.6 upbm affinity estimate (log intensity, higher = more binding, comparable within an allelic series)"
same,binding signal,NKX2-4 [2],"11.8 upbm affinity estimate (log intensity, higher = more binding, comparable within an allelic series)"
same,binding signal,NKX2-4 [3],"11.5 upbm affinity estimate (log intensity, higher = more binding, comparable within an allelic series)"
CTTCTCAA,binding signal,NKX2-4 [1],"11.7 upbm affinity estimate (log intensity, higher = more binding, comparable within an allelic series)"
same,binding signal,NKX2-4 [2],"11.9 upbm affinity estimate (log intensity, higher = more binding, comparable within an allelic series)"
same,binding signal,NKX2-4 [3],"11.5 upbm affinity estimate (log intensity, higher = more binding, comparable within an allelic series)"
same,binding signal,NKX2-4 [5],"11.9 upbm affinity estimate (log intensity, higher = more binding, comparable within an allelic series)"
AGCTGCGG,binding signal,NKX2-4 [1],"9.39 upbm affinity estimate (log intensity, higher = more binding, comparable within an allelic series)"
same,binding signal,NKX2-4 [2],"9.21 upbm affinity estimate (log intensity, higher = more binding, comparable within an allelic series)"
same,binding signal,NKX2-4 [3],"9.33 upbm affinity estimate (log intensity, higher = more binding, comparable within an allelic series)"
same,binding signal,NKX2-4 [5],"9.45 upbm affinity estimate (log intensity, higher = more binding, comparable within an allelic series)"
ACCATTGA,binding signal,NKX2-4 [1],"11.3 upbm affinity estimate (log intensity, higher = more binding, comparable within an allelic series)"
same,binding signal,NKX2-4 [2],"11.5 upbm affinity estimate (log intensity, higher = more binding, comparable within an allelic series)"
same,binding signal,NKX2-4 [3],"11.3 upbm affinity estimate (log intensity, higher = more binding, comparable within an allelic series)"
same,binding signal,HOXB6 [4],"9.55 upbm affinity estimate (log intensity, higher = more binding, comparable within an allelic series)"
same,binding signal,NKX2-4 [5],"11.5 upbm affinity estimate (log intensity, higher = more binding, comparable within an allelic series)"
same,binding signal,HOXB6 [6],"10.2 upbm affinity estimate (log intensity, higher = more binding, comparable within an allelic series)"
CGGGTACG,binding signal,NKX2-4 [1],"9.52 upbm affinity estimate (log intensity, higher = more binding, comparable within an allelic series)"
same,binding signal,NKX2-4 [2],"9.68 upbm affinity estimate (log intensity, higher = more binding, comparable within an allelic series)"
same,binding signal,NKX2-4 [3],"9.69 upbm affinity estimate (log intensity, higher = more binding, comparable within an allelic series)"
same,binding signal,NKX2-4 [5],"9.6 upbm affinity estimate (log intensity, higher = more binding, comparable within an allelic series)"
